Methyltransferases = Primary Screen for Target Class Profiling of Small Molecule Inhibitors of Methyltransferases | purified enzyme, MTase-Glo SAH luminescence; stronger effect = lower value | calls only at 40 µM | 3.9% of 25,000 active; call rule not given here
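Each enzyme was assayed with SAM and its substrate. SAH formation detected by MTase-Glo luminescence; single-point 40 uM screen[…].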
Numbers without * were called inactive; i = inactive; + = active, no number; ! = not confirmed by another sample. Only a selection was taken, and hits are over-represented in it overall. % is scaled to controls: 0 for no effect and ±100 for the full control effect.

SMILES | Methyltransferases
CCOc1ccccc1CN1C(=O)c2cc3occc3n2CC1(C)C(=O)NC1CCCC(C)C1C (configuration not stated) | i
CC1(C)CCC(C)(C)c2cc([C@@H](O)C(=O)Nc3ccc(C(=O)O)cc3F)ccc21 | i
CCc1ccc(NC(=O)Cn2nc3n(Cc4ccc(F)cc4)c(=O)c4ccccc4n3c2=O)cc1 | i
O=C(c1ccccn1)N1CCN(C(=O)N2CC3CC(C2)[C@H]2CCCC(=O)N2C3)CC1 (some centres not stated) | i
Cc1cnc(C2CC2)n1C1CCCN(C(=O)c2ccoc2)C1 (configuration not stated) | i
Cc1ccc(CN2CC[C@H](c3nc4ccc(C)cc4[nH]3)C2)cc1 | i
CC1(C(=O)NC2CCCCCC2)Cn2c(ccc2-c2ccccc2)C(=O)N1Cc1cccs1 (configuration not stated) | i
CC1CCN(Cc2nnnn2CC(=O)N(C)Cc2ccccn2)CC1 | i
C[C@@H](Oc1cc(-c2cnn(C3CCNCC3)c2)cnc1N)c1c(Cl)ccc(F)c1Cl | +!
COc1ncccc1-c1n[nH]c2c1CC(=O)N(Cc1ccccc1)C2 | i
O=C(O)Cc1ccc(O)c(O)c1 | +
COc1ccc(CNC(=O)CCc2nnc3n(Cc4ccc(Cl)cc4)c(=O)c4ccccc4n23)cc1 | i
CC1(C(=O)NC2CCCCCC2)Cn2c(nc3ccccc32)C(=O)N1Cc1ccc2c(c1)OCO2 (configuration not stated) | i
CS(=O)(=O)Nc1ccc2oc3c(OC(F)F)ccc(C(=O)Nc4c(Cl)cncc4Cl)c3c2c1 | +
CC1CCCCCCCc2cc(O)cc(O)c2C(=O)O1 (configuration not stated) | +
COc1cc(C(C)C)c(Oc2cnc(N)nc2N)cc1I | i
Nc1[nH]nc2nnc(-c3c(-c4ccccc4)nn4ccccc34)cc12 | +
CCCn1c(=O)c2ccc(C(=O)NC(C)C)cc2n2c(=O)n(Cc3cccc(C)c3)nc12 | i
Cc1ccc(NC(=O)Cn2nc3n(CCCOC(C)C)c(=O)c4ccccc4n3c2=O)cc1 | i
CC(C)Cn1c(=O)c2ccccc2n2c(CCC(=O)N3CCN(C(c4ccccc4)c4ccccc4)CC3)nnc12 | i
COc1ccc(CN2C(=O)[C@H](OC)[C@@H]2C2=CCN(C(=O)CC(C)C)CC2)cc1 | i
Nc1ncnc2c1c(-c1ccc(Oc3ccccc3)cc1)nn2[C@@H]1CCCNC1 | +
C=Cc1ccc(Cn2nc3n(CCC)c(=O)c4ccc(C(=O)NC(C)CC)cc4n3c2=O)cc1 (configuration not stated) | i
N#Cc1ccc(-c2csc(NN=C3CCCC3)n2)cc1 | +!
COc1cccc(-c2ccc([C@@H](Oc3cc(-c4ccc(C[C@H](N)C(=O)O)cc4)nc(N)n3)C(F)(F)F)cc2)c1 | i
SMILES | Methyltransferases
Cc1cc2c(C(C)C)c(O)c(O)c(C=O)c2c(O)c1-c1c(C)cc2c(C(C)C)c(O)c(O)c(C=O)c2c1O | +
CCOC(=O)c1ccc(NS(=O)(=O)c2ccc3c(c2)n(C)c(=O)n3C)cc1 | i
NC(=NCCCCCCN=C(N)/N=C(\N)Nc1ccc(Cl)cc1)/N=C(\N)Nc1ccc(Cl)cc1 | +
COc1cccc(CN2C(=O)c3cc(C4CC4)nn3CC2(C)C(=O)NC2CCCCCC2)c1OC (configuration not stated) | i
COc1ccc2cc3n(c2c1)CC(C)(C(=O)NCC1CCCO1)N(CCc1ccc(Cl)cc1)C3=O (configuration not stated) | i
Cc1ccccc1Cn1nc2n(C(C)C)c(=O)c3ccc(C(=O)NC4CCCCC4)cc3n2c1=O | i
CCOc1cc2ncc(C#N)c(Nc3ccc(F)c(Cl)c3)c2cc1NC(=O)/C=C/CN(C)C | +
COc1cc(N2CCC(N3CCN(C)CC3)CC2)ccc1Nc1ncnc(Nc2ccccc2S(=O)(=O)C(C)C)n1 | i
CC(C(=O)NCc1cccc(Br)c1)n1ccc2cc(S(=O)(=O)N3CCCC3)ccc21 (configuration not stated) | i
CCCn1c(=O)c2ccc(Cl)cc2n2c(=O)n(CC(=O)Nc3ccc4c(c3)OCO4)nc12 | i
O=C(O)CCc1ccc(NCc2cccc3c2CCCN3CCOc2ccccc2)cc1F | +
CCN(CC)CCCCCCNc1cc(OC)cc2c(C)ccnc12 | +
CC(C)(C)c1nn2c(SCC(=O)Nc3ccc(F)cc3)nnc2[nH]c1=O | i
Cc1noc(C)c1[S+](=O)([O-])N1CCn2cc(C(=O)Nc3ccc(Cl)cc3Cl)nc2C1 | i
CNc1nc(Nc2ccc(C(=O)N3CCOCC3)cc2OC)nc2[nH]cc(Cl)c12 | i
O=C(Nc1ccc(F)cc1)c1ccn2cncc2c1 | i
Cc1ccc(-c2nnn3c2nc(NCCc2c[nH]c4ccccc24)c2ccccc23)cc1 | i
COc1cc(C(C)=O)ccc1O[C@@H]1O[C@H](CO)[C@@H](O)[C@H](O)[C@H]1O | i
O=C(C[C@@H]1CCNC[C@@H]1Cc1cc(CN2CCOCC2)on1)N1CCN(c2ccc(F)cc2)CC1 | i
COc1ccc(C(=O)Cn2nc3n(C(C)C)c(=O)c4ccc(C(=O)NC(C)C)cc4n3c2=O)cc1 | i
CCOCCCN1C(=O)c2cc3c(OC)ccc(OC)c3n2CC1(C)C(=O)NC1CCCCC1 (configuration not stated) | i
COC[C@H]1C[C@@H](NS(C)(=O)=O)[C@H](O)[C@@H]1O | i
COc1ccc(CNC(=O)CCn2ccc3cc(S(=O)(=O)N4CCCCC4)ccc32)c(OC)c1 | i
COc1ccc(-c2n[nH]n3c2nc(=O)c2ccc(C(=O)NC4CC4)cc23)cc1 | i
CCOC(=O)c1cc2n(n1)CC(C)(C(=O)NC1CCCCC1)N(c1ccc(C)c(Cl)c1)C2=O (configuration not stated) | i
SMILES | Methyltransferases
COc1ccccc1CNC(=O)C1c2c(n(C)c3ccccc23)SCC(=O)N1c1cc(F)ccc1F (configuration not stated) | i
COc1cccc(NS(=O)(=O)c2ccc3[nH]c(=O)[nH]c3c2)c1 | i
CC1=CC(=O)CC(C)(C)C1CCC(C)O[C@@H]1O[C@H](CO[C@@H]2OC[C@@H](O)[C@H](O)[C@H]2O)[C@@H](O)[C@H](O)[C@H]1O (some centres not stated) | +
CC(C)Cn1c(=O)c2ccc(C(=O)NC3CCCC3)cc2n2c(=O)n(Cc3ccccc3F)nc12 | i
C=Cc1ccc(O[C@@H]2O[C@H](CO[C@@H]3O[C@@H](C)[C@H](O)[C@@H](O)[C@H]3O)[C@@H](O)[C@H](O)[C@H]2O)cc1 | i
COc1cc(OC)cc(C(=O)NCC2CCCN(Cc3cc4ccccc4o3)C2)c1 (configuration not stated) | i
CC(C)NC(=O)NC[C@H]1OC[C@@H](NCc2cnc[nH]2)[C@@H]1O | i
COCC1CN(C(C)=O)CC12CCN(C(=O)c1nn(C)c3ccccc13)CC2 (configuration not stated) | i
CCN1C(=O)c2c(C(=O)NCCCc3ccccc3)ncn2CC1(C)C(=O)NC1CCCC1 (configuration not stated) | i
COc1cc(C2Oc3c(OC)cc(CCCO[C@@H]4O[C@H](CO)[C@@H](O)[C@H](O)[C@H]4O)cc3C2CO)ccc1O (some centres not stated) | +

Compound activity deposited in PubChem BioAssay by National Center for Advancing Translational Sciences (NCATS).
